# In ChEMBL document CHEMBL3988442, “University of Dundee, Small-Polar-MMV Screening Library” (2021):
# Values joined by “and” are separate entries in the source; they are usually repeats but may differ in a detail not shown here. Identical values can stand only once. About 290 (0.85%) of roughly 34,000 compounds showed an effect of 50% or more. The full list was thinned out, with strong results kept by preference.
# Tested on: Plasmodium falciparum
# Test: Plasmodium falciparum sporozoite viability assay
# Assay type: functional, organism-based
# Set-up: scale not given: in the data most compounds retested in dose-response had high values
Compound,Percent Effect (10 mM as filed; unlikely as a test dose),Percent Effect
CCOC(=O)CN1CCC2(CC1)CC(=O)c1ccc(OC)cc1O2,–,-0.03409%
Cl.O=C(Nc1ccccn1)c1cncc(C2CCNCC2)n1,–,-0.4476%
COCC(=O)N1CCN(Cc2csc(-c3ncccn3)n2)CC1,-31.63% and -33.22% and -17.89%,–
O=C(NCc1nn(-c2ccccc2)c2c1CCC2)NCC1COCCO1 (stereo unspecified),–,13.65%
CC1=Nc2c(c(=O)[nH]n2C2CCCC2)C(c2ccc(C(=O)O)cc2)S1 (stereo unspecified),–,-7.784%
Cn1cnc2c1CCN(Cc1nc(-c3ccco3)no1)C2,12.07% and 12.49%,–
Cc1noc(C2CCCN(C(=O)c3ccc(N(C)C)nc3)C2)n1 (stereo unspecified),–,8.423%
Cc1cccc(CN2CCCn3c(nnc3CN3CCCC3=O)C2)n1.O=C(O)C(F)(F)F,–,-1.313%
c1cc(-c2noc([C@@H]3Cc4nc[nH]c4CN3)n2)ccn1,-0.1591% and 11.18%,–
O=S(=O)(c1ccccc1)N1CCC[C@]2(C[C@H](OCC3CC3)CO2)C1,–,-0.3567%
CC(C)c1n[nH]c(C(=O)Nc2ccnn2C(C)C)c1Br,92.02% and 87.97% and 88.19%,–
Cc1ccc(NC2CCN(C(=O)c3cnn(C(C)(C)C)c3)CC2)nn1,–,-0.1023%
Cc1nn(C)cc1CN(C)Cc1cc2c(cc1OC(F)F)OCO2,–,5.075%
CCC1CN(C(=O)c2cccnc2O)CCC(=O)N1Cc1ccccc1 (stereo unspecified),-11.65% and -22.98%,–
CC(C)OCCCN(Cc1ccncc1)Cc1cc(F)cc(F)c1.Cl,–,11.64%
O[C@H]1CN(CCOc2ccc(F)cc2)CC[C@@]12CCCO2,66.45% and 84.39% and 80.81%,–
CNc1ccc(C2CN(c3cc(C)nc(N)n3)CCO2)nc1 (stereo unspecified),–,20.28%
Cc1csc(NC(=O)c2cnc(C3CCCN(C)C3)cn2)n1 (stereo unspecified),50.33% and 85.32% and 71.26%,–

Compound,Percent Effect (10 mM as filed; unlikely as a test dose),Percent Effect
CC(C)C[C@H](N)COc1cccc(F)c1Oc1cccc(Cl)c1,–,0.9974%
CCOc1ncccc1C(=O)N1CCCC1Cn1nc(C)cc1C (stereo unspecified),–,-1.877%
CCc1nccn1CC1CCCN1S(=O)(=O)Cc1ccccc1 (stereo unspecified),–,3.419%
CC(=O)N1N=C(c2cccs2)OC1C(=O)Nc1ccc(C)cc1 (stereo unspecified),–,-16.37%
CN1CCCN(C(=O)NCc2cccnc2-n2cccn2)CC1,–,-0.7887%
COc1cccc(-n2nnc(C(=O)N3CCN(C(C)=O)CC3)c2C)c1,–,6.024%
Cc1cc(CN2CCN(C(=O)CCCc3nc(C(C)C)no3)CC2)on1,–,13.41%
CN(C)C(=O)CN1CCC2(CC1)CC(=O)c1c(ccc3ccccc13)O2,–,16.77%
CN(C)CCN1Cc2ncn(C)c2C(COCC(=O)N(C)C)C1 (stereo unspecified),–,10.44%
CC(=O)Nc1nc(C(=O)N2CCC(Nc3cccnn3)CC2)cs1,–,-14.59%
Cc1cccc(-c2noc([C@@H]3Cc4nc[nH]c4CN3)n2)c1,77.23% and 75.76%,–
Cc1noc(CN(CCc2ccco2)Cc2cccc(C#N)c2)n1,-11.78% and -9.281%,–
CCOc1cc(C)nc(N2CCN(C(=O)CN(C)C3CC3)CC2)n1,–,8.163%
CNc1cc(C)nc(N2C[C@@H](C(=O)O)[C@H](C3CC3)C2)n1,73.63% and 80.29% and 69.7%,–
CC(C)Oc1ccc2c(NC(=O)[C@H](C)O)nn(CC(F)(F)F)c2c1,-22.23% and -11.46%,–
CC(=O)N1CCCC1(C)c1nc(C)no1 (stereo unspecified),–,0.7282%
CC(C)c1ncc2c(n1)CN(Cc1nc(-c3cccs3)no1)CC2,13.28% and 7.226% and -0.3719%,–
FC1(F)CCN(Cc2ccncc2)CC12CCN(c1cnccn1)C2.O=C(O)C(F)(F)F.O=C(O)C(F)(F)F.O=C(O)C(F)(F)F (stereo unspecified),–,22.83%
